Compounds with a hit are over-represented: about 19% of the library has one in this group of screens.
DT40 TDP1 CPT: growth inhibition of DT40 Tdp1-/-;hTDP1 cells with camptothecin (screen for TDP1 inhibitors) | AID 686979 | Potency, µM (titrated, usually from 46.2 µM), actives largely listed as inhibitors | chicken DT40 Tdp1-/-;hTDP1 cells + 20 nM CPT, ATP luminescence, 48 h | actives 12% (n = 420,000); note: nearly all actives have a fitted effect of over 55% in size
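Cell growth measured by CellTiter-Glo luminescence after a minimum 48 h, 37 C compound exposure with 20 nM CPT in Tdp1-knockout DT40 cells stably expressing hTDP1, seeded 400/well; qHTS titration format.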
DT40 TDP1 no CPT: qHTS for Inhibitors of human tyrosyl-DNA phosphodiesterase 1 (TDP1): qHTS in cells in absence of CPT | DT40 Tdp1-/- hTDP1 cells, no CPT, ATP luminescence, 48 h | Potency, µM (series often up to 46.2 µM), usual class: inhibitors | actives 15% (n = 420,000); note: nearly all actives have a fitted effect of over 55% in size
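Chicken DT40 Tdp1-/- cells stably complemented with human TDP1 were seeded at 400 cells/well with DMSO in place of 20 nM camptothecin. After compound pinning, cells grew at least 48 hr at 37 °C; viability read by CellTiter-Glo luminescence.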
HT1080 IDH1KD tx: toxicity to HT-1080 IDH1 knockdown cells (counter line); HT-1080 IDH1 knockdown viability, ATP luminescence, 48 h; actives 2% (n = 360,000); Potency, µM (highest dose often 46.1 µM), hits mostly cytotoxic
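Cytotoxicity counter-line: IDH1KD HT-1080, 48 h, CellTiter-Glo. Curves classed by r2, magnitude and activity.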
IL-1B inflam inh: blocks inflammasome-driven IL-1 beta release; THP-1 LPS/ATP IL-1B secretion, AlphaLISA, 16 h; active compounds read low; activity change, % at 57.5 µM; actives 4.7% (n = 360,000); AID 743279; in the data active = activity change below about -50%; inconclusive = mostly about -30% to -49%
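Secreted IL-1B measured by AlphaLISA bead assay after 16 h compound exposure of THP-1 cells; compounds (final up to 57.5 uM) added 1 h before LPS (250 ng/mL) and ATP (1.25 mM) stimulation; lower signal means less secretion.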
HT1080NT lethal: kills 2HG-producing HT-1080-NT fibrosarcoma cells | HT-1080-NT fibrosarcoma viability, CellTiter-Glo ATP luminescence, 48 h | Potency, µM (series often up to 46.1 µM), most hits filed as cytotoxic | actives 1.6% (n = 360,000) | AID 686970;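 note: NT is the 2HG producing partner of a matched IDH1 knockdown line; nearly all actives have a fitted effect of over 55% in size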
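Toxicity toward the 2HG-producing NT line was scored as %Activity, normalised to DMSO and no-cell wells, from CellTiter-Glo luminescence after 48 hours' treatment.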
Hits are given with their value; n = inactive; u = inconclusive; x = no result given; ! = not active in a repeat; [ ] = remark or other dose. Unless noted, calls come from the whole dose curve; as a rule, active = well fitted curve in the direction sought with a large enough effect; inconclusive = small, poorly fitted or top-dose-only effect, or another doubt; inactive = no such curve, though single readings can be large; an effect the other way counts as inactive or inconclusive.

SMILES	DT40 TDP1 CPT	DT40 TDP1 no CPT	HT1080 IDH1KD tx	IL-1B inflam inh	HT1080NT lethal
COC(=O)c1ccc(Oc2nc(Nc3ccccc3)nc(N(C)C)n2)cc1	u	20.6µM	n	n	n
Cc1ccc(-c2nc3ccc(Cl)cn3c2Nc2ccc3c(c2)OCCO3)s1	18µM	u	x	x	x
COc1ccc(C2N(S(=O)(=O)c3ccccc3)CCN2S(=O)(=O)c2ccc(C)cc2)cc1 (centres undefined)	15.8µM	14.1µM	n	n	n
COc1ccccc1NS(=O)(=O)NC(=O)c1c(C)[nH]c2ccccc12	n	n	n	n	n
CCCC1NC(=O)c2cc3ccccc3cc2-n2c1nc1ccc(C)cc1c2=O (centres undefined)	u	18µM	n	n	n
CC1=CC2(C)C(C3C(C)=CC2(C)C(=O)C3(C)O)C(C)(O)C1=O (centres undefined)	n	u	n	n	n
CC1(C)CC(=O)C=C(c2cccc(O)c2)C1	n	u	n	n	n
OC(CN1CCCCCC1)CN(c1ccccc1)c1ccccc1 (centres undefined)	u	u	n	n	n
Cc1ccc(C(=O)Nc2nc(-c3ccccc3)c(-c3ccccc3)o2)cc1	20.6µM	18.4µM	u	n	n
Cc1ccc(CC2(OCCN(C)C)CCC(C(C)(C)C)CC2)cc1 (centres undefined)	18.4µM	14.6µM	n	-99.5	n
CCCNC(=O)/C(C#N)=C1\N=C(NC(=O)c2ccco2)c2ccccc21	16.4µM	u	n	n	n
CCCn1c(-c2cccs2)nc2ccccc21	n	n	u	n	n
O=C(C1=C[C@@H](c2csc3ccccc23)C[C@@H](OCc2ccc(CO)cc2)O1)N1CCOCC1	u	n	n	n	n
CCc1nc2ccc(C(=O)N(CC)CCN(C)C)cn2c1N(C)Cc1ccc(OC)cc1	n	n	n	n	n
CCOC(=O)c1c(NC(=O)c2nc(SC)ncc2Cl)sc(C)c1C	n	n	x	x	x
Cc1cccc(NC(=O)CSc2nnc([C@@H](N)Cc3ccccc3)o2)c1C	n	n	n	n	n
Cc1csc2c(N3CCN(C(=S)Nc4ccc(C(F)(F)F)cc4)CC3)ncnc12	u	u	n	n	n
O=C(C[C@H]1C[C@H](C(=O)N2CCOCC2)[C@@]2(CCC3CCCC3)c3[nH]c4ccc(Cl)cc4c3CCN2C1=O)NCCc1ccccn1	16µM	16µM	n	n	n
CN(/N=C\c1ccc(O)c(O)c1)c1nc(-c2ccccc2)cc(-c2ccccc2)n1	0.82µM	1.5µM	u	-61	u
CCOc1ccc(S(=O)(=O)N2CCC(C(=O)N3CCc4ccccc4C3)CC2)cc1	u	15µM	n	n	n
CN1C(=O)c2cccc3c(S(=O)(=O)Nc4cccc(C(=O)O)c4)ccc1c23	n	n	x	x	x
COc1ccc(CNC(=O)c2cc(Nc3ccc(C)cc3C)nc3ccccc23)cc1	18.4µM	20.6µM	x	x	x
COc1cccc(CNC(=O)CCS(=O)(=O)c2cc3c4c(c2)CCN4C(=O)CC3)c1	n	n	x	x	x
O=C(Nc1ccccc1Cl)c1ccc(Cl)cc1Cl	n	n	n	n	n
Cc1cccc(C(=O)N2CCC(=O)N(C(COCc3cccc(C(F)(F)F)c3)Cc3ccccc3)CC2)c1 (centres undefined)	29.1µM	u	n	u	u
SMILES	DT40 TDP1 CPT	DT40 TDP1 no CPT	HT1080 IDH1KD tx	IL-1B inflam inh	HT1080NT lethal
O=C(NCc1ccccc1)c1ccc(NC(=O)C2CCCO2)cc1 (centres undefined)	n	n	n	n	n
COc1ccc(C2(NC(C)=O)CCN(C(=O)c3cccs3)CC2)cc1	n	n	n	n	n
O=C(NCc1ccco1)c1ccc(CS(=O)c2ccccc2Cl)o1 (centres undefined)	n	n	n	n	n
CCOC(=O)N1CCN(C(=O)COc2ccc(S(=O)(=O)Nc3ccc(OCC)cc3)cc2)CC1	u	23.1µM	u	n	n
CN=c1scc(-c2ccccc2F)n1/N=C/c1ccc(O)c(O)c1O	13µM	12µM	u	n	n
COc1cccc(N2CCN(c3ccc4nnc(CCC(=O)Nc5ccc(F)cc5)n4n3)CC2)c1	n	u	n	n	n
CCN1CCN(C(=O)c2cnn(-c3ccc(F)cc3F)c2C2CCN(C(=O)OC(C)(C)C)CC2)CC1	n	n	x	x	x
Cc1ccc2[nH]c3c(NCc4ccccc4)ncnc3c2c1	21µM	16µM	n	n	n
Cc1ccc(NC(=O)CN(C)S(=O)(=O)c2cccc3nsnc23)c(C)c1	n	n	x	x	x
CC(OC(=O)Cc1ccc(Br)cc1)C(=O)NC1CCCC1 (centres undefined)	u	n	n	n	n
C=CCNc1nc(Nc2ccc([N+](=O)[O-])cc2)nc(OCC)n1	n	u	n	n	n
Cc1ccc(NC(=O)Cn2c(=O)oc3cc(S(=O)(=O)N4CCCCC4)ccc32)c(Cl)c1	u	11.6µM	x	x	x
CCOC(=O)c1cc2c(=O)n3cccc(C)c3nc2n(CC(C)C)c1=NC(=O)c1ccco1	u	21µM	n	n	n
O=C(N/N=C/c1cccc2ccccc12)c1cccs1	25.9µM	u	n	n	n
COc1ccc(NC(=O)C(c2ccc(OC)cc2)N(C)C(=O)Cc2cccs2)cc1 (centres undefined)	23µM!	n	n	u	n
COc1cc2c(cc1OC)CN(Cc1cc(=O)oc3cc(C)c(Cl)cc13)CC2	n	u	n	n	n
COc1ccc(-c2oc(NC(=O)CSc3nncn3C)c(C#N)c2-c2ccc(OC)cc2)cc1	u	u	16µM	n	u
CC(C)CC(=O)Nc1ccc([N+](=O)[O-])cc1Cl	n	n	n	n	n
Cc1ccc(Cl)cc1N1CCN(C(=S)NCc2ccco2)CC1	n	18.4µM	n	-82.4	u
COc1ccc(NCC(=O)N/N=C(\C)c2cc3ccccc3o2)cc1	u	u	n	-55	n
COc1ccc(CNC(=O)CN2C(=O)COc3ccc(S(=O)(=O)N4CCC(C)CC4)cc32)cc1	n	u	n	n	n
CCc1ccc(NC(=O)CC2C(=O)N(c3cccc(C)c3)C(=O)N2Cc2ccc(F)cc2)cc1 (centres undefined)	u	n	x	x	x
CCC[C@@H](CN1CCC[C@H]1CN1C(N)=NC[C@H]1CC(C)C)N1C[C@@H]([C@H](C)CC)N(CCCC2CCCC2)C1=N	21µM	16µM	n	-58	n
COC(=O)[C@@H]1ON2OCC(C)=C3CCCC[C@@]32[C@H]1C(=O)OC	n	n	n	n	n
CN(C)c1cc(N/N=C/c2ccc(Cl)cc2)nc(N(C)C)n1	u	18µM	n	n	n
Cn1c(SCC(=O)N2CCOCC2)nc(O)cc1=O	n	n	n	n	n
COC(=O)CCCC1=CC2=CC(=O)C(C)(OC(=O)c3cccs3)C(=O)C2=CN1CCN1CCOCC1 (centres undefined)	n	n	n	n	n
Cc1cccc(OCC(=O)OCc2cc(=O)n3nc(C4CCCCC4)sc3n2)c1	n	n	x	x	x
COc1ccc(/C=N/Nc2nnc(Cc3ccc(OC)c(OC)c3)c(=O)[nH]2)cc1	26µM	16µM	n	n	n
Cc1cc(C(F)(F)F)n(-c2nc(C(=O)N/N=C/c3ccc(F)cc3)cs2)n1	16.4µM	u	n	n	n
